# Screening results: PubChem BioAssay, National Center for Advancing Translational Sciences (NCATS)
# D1 agonist = human D1 receptor agonism; P21728; HEK293 T-REx D1 cells, calcium flux, agonist mode; activation, % at 2 µM; 1% of 360,000 active; note: 0% is about no effect
#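 Agonism was scored from calcium flux recorded over 180 s (1 read/s) after pintool compound addition, following a 10-cycle baseline. Cells were inducible force-coupled HEK293 TREx D1, plated overnight at 30 C and loaded with no-wash calcium dye.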
# TRHR enhancer = allosteric enhancers of human TRH receptor | enhancement, % at 2 µM | TRHR cells, fluo-8 calcium fluorescence, EC20 TRH enhancement | 0.66% of 360,000 active; in the data active = enhancement above about 30%; note: 0% is about no effect
# Target sequence (P34981 whole entry, looked up): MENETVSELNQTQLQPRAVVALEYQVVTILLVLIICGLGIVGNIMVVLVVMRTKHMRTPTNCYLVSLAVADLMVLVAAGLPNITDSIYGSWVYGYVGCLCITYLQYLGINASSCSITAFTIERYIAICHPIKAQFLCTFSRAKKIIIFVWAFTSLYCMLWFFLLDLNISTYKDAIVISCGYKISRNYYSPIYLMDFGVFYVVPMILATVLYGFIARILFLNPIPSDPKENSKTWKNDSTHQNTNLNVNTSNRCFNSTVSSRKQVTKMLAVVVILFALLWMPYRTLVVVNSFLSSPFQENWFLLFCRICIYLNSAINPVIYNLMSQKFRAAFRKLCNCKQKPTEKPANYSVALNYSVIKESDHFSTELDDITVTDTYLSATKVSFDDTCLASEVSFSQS
#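 TRHR-expressing cells loaded with fluo-8 calcium dye were read kinetically (ex 480/em 530) during compound addition, then stimulated with an EC20 of TRH (10 nM final). Enhancement of the Gq-mediated intracellular calcium response was scored.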
# D1 PAM = potentiators of human D1 dopamine receptor. AID 504651. potentiation, % at 10 µM. HEK293 TREx D1 cells, calcium flux, dopamine EC20 potentiation. 0.036% of 360,000 active. P21728; in the data active = potentiation above about 30%; note: 0% is about no effect
# D1 antagonist = antagonists of human D1 dopamine receptor; 3.2% of 360,000 active; P21728; activity change, negative = inhibition, % at 10 µM; HEK293 TREx D1 cells, calcium flux, dopamine EC80; active compounds read low; in the data active = activity change below about -30%; note: % is set by controls: 0 for no effect and ±100 for the full control effect
#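 Using tetracycline-induced force-coupled D1 Hek293 cells and a calcium dye, signals were followed for 180 s after compound, then for 180 s after EC80 dopamine, to detect inhibitors.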
# TRHR agonist = agonists of human TRH receptor. 0.18% of 360,000 active. P34981. AID 493084. TRHR cells, calcium flux fluo-8, FDSS agonist mode. activation, % at 2 µM; note: 0% is about no effect
#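 In this calcium-flux screen, cells bearing human TRHR are dye-loaded with fluo-8, baselined for 10 cycles, then exposed to library compounds; positive kinetic calcium responses during the agonist phase mark hits, with TRH as control.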
# Starred values were filed as active, the others as inactive; x = no result given; ! = a repeat was not active. An excerpt weighted towards active compounds, which were near 4.7% of everything screened. Cut-off read from the data, not from the text of the source, unless noted: active = activation above about 30%; inactive = the rest.
SMILES,D1 agonist,TRHR enhancer,D1 PAM,D1 antagonist,TRHR agonist
O=C(NCCS(=O)(=O)N1CCCC1)c1ccccc1,2.8,5.4,0.3,28.9,-0.6
COc1ccc2[nH]c(=O)c(CN(Cc3nnnn3Cc3ccccc3)CC3CCCO3)cc2c1 (configuration not stated),0.2,-5.5,-5.1,-3.8,-0.8
CCOC(=O)c1c(C)oc2nc(C)nc(NCc3ccc(OC)cc3)c12,1.2,-3.8,-3.1,-0.5,-0.3
Cc1nn(-c2ccccc2)c(C)c1/C=N/NC(=O)c1cc(-c2cccs2)[nH]n1,2.2,3.7,-12.6,-87.0*,0.7
Cc1ccc(N(CC(=O)N/N=C/c2cc(C)n(-c3ccccc3C)c2C)S(C)(=O)=O)cc1,0.3,33.0*,-9.2,-30.2*,1.0
CCOc1ccc(NS(=O)(=O)c2cccc(C(=O)NCC3(N(C)C)CCCCC3)c2)cc1,10.5,1.7,-5.2,-4.1,3.3
COc1ccc(-c2ccc3c(N)c(C(=O)NC(C)C)sc3n2)cc1OC,1.2,7.3,2.8,17.8,-3.0
COc1ccc(CNC(=O)c2sc3nc4n(c(=O)c3c2C)CCCC4)cc1,71.4*,-2.4,-2.5,-3.0,23.2
O=C(Nc1cccc(F)c1)c1cc(S(=O)(=O)N2CCOCC2)cs1,7.3,1.3,-1.1,-84.4*,0.1
O=C(COC(=O)Cc1ccc(S(=O)(=O)N2CCOCC2)s1)NCCc1ccccc1,1.6,-6.1,0.1,3.1,0.3
CCC(=O)n1nc(-c2cccnc2)nc1NCc1ccccc1,0.4,-0.4,-3.5,8.2,-0.5
COCCNC(=O)C(c1ccc(C)o1)N(C(=O)Cn1nnc2ccccc21)c1ccccc1 (configuration not stated),-0.8,-15.9,7.5,12.4,-0.3
O=[N+]([O-])c1ccc(CN2CCN(Cc3c[nH]c4ccccc34)CC2)cc1,21.0,2.3,-7.4,-71.5*,1.1
Cc1ccnc(NC(c2ccccc2F)c2ccc3cccnc3c2O)c1 (configuration not stated),0.9,8.0,-5.2,1.9,2.8
CCC1=NN(C(=O)Cc2ccccc2)C(O)(c2ccncc2)C1 (configuration not stated),14.8,26.0,-3.1,-41.4*,-0.6
CCOC(=O)c1ccc(NC(=O)C2CCN(C(=O)N3CC(C)Oc4ccc(C)cc43)CC2)cc1 (configuration not stated),0.6,10.1,-1.4,-12.2,0.3
C=Cc1ccc(Cn2c(C(=O)O)c(CNCc3ccccc3)c3ccc(OC)cc32)cc1,-0.3,-5.5,2.1,11.3,0.0
O=C(OCc1ccccc1Cl)c1ccc(-n2cnnc2)cc1,19.6,3.3,-10.2,-35.7*,-0.6
O=C(CCc1ccccc1)NC(=S)NCc1ccco1,6.5,1.8,-16.6,-18.1,-0.3
COc1ccc(OCc2nc3ccccc3[nH]2)cc1,0.8,1.7,-6.3,-1.6,-0.4
CC(C)c1nc(NCC2CCCO2)c(C#N)c2c1COC(C)(C)C2 (configuration not stated),2.4,1.9,-9.2,6.6,0.9
Cc1ccc(C(C)NC(=O)c2ccncc2)c(C)c1 (configuration not stated),2.2,1.2,0.1,-1.6,0.2
O=C(Nc1nnc(C2=COCCO2)o1)c1ccc(Cl)cc1,-0.5,11.8,5.1,-21.5,-0.1
O=C(NCCCn1ccnc1)c1nc(Cn2cc([N+](=O)[O-])cn2)no1,1.4,-2.8,-6.3,-10.4,-1.0
COc1ccc(-c2cc(C(F)(F)F)n3nc(C)c(-c4ccccc4)c3n2)cc1OC,0.0,10.2,2.2,-1.1,0.6
SMILES,D1 agonist,TRHR enhancer,D1 PAM,D1 antagonist,TRHR agonist
CCN(CC)c1ccc(/C=C/c2cc(-c3ccccc3)c3ccccc3n2)cc1,325.3*,27.7,16.7,-57.3*,88.8*
Cn1c(SCC(=O)c2ccc3c(c2)OCCO3)nnc1C(F)(F)F,3.7,-0.2,-2.3,1.0,-0.8
Clc1ccccc1C(c1ccccc1)(c1ccccc1)n1ccnc1,6.3,-3.0,4.8,-34.3*,0.2
COc1ccc(N(C(=O)c2cc(OC)c(OC)c(OC)c2)S(=O)(=O)c2ccc(C)cc2)cc1,16.7,6.9,-0.8,2.3,-0.1
CN(C)C(=S)Nc1nc2ccccc2s1,1.9,0.4,-4.0,-30.4*,0.4
COc1cc(NC(=O)CSc2nc3c(c(=O)n(C)c(=O)n3C)n2C)cc(OC)c1,1.0,-0.1,1.2,10.8,-0.3
CCCN(CCC)C(=O)CN1C(=O)CSc2ccc(S(=O)(=O)N3CCC(C)CC3)cc21,3.1,-4.8,-5.2,-90.7*,4.0
COC(=O)CCCCCCCCCCN1CCCCC1,10.5,-1.5,-0.1,-0.5,0.8
COCCNC(=O)CN(c1ccccc1OC)S(C)(=O)=O,2.9,-2.2,0.3,-30.2*,0.5
CCOC(=O)N1CCN(C(=O)CCn2c(=O)[nH]c3ccsc3c2=O)CC1,3.4,-5.0,-4.9,14.1,0.1
CCOC(=O)c1c(NC(=O)/C=C/c2ccc(C)cc2)sc2c1CCCC2,39.5*,0.6,-1.4,-17.2,0.7
Cc1cc2ccc3ccccc3c2cc1CN(C)C,15.3,10.7,-5.2,-42.5*,2.8
CNC(=O)c1cc2cc(OC)ccc2oc1=O,-0.2,0.4,3.0,0.0,0.6
Cc1occc1C(=O)N/N=C/c1cnn(C)c1C,0.9,-3.7,-12.7,-39.9*,0.2
O=C(CNC(=O)c1ccc(Br)o1)NCC(=O)OCc1ccccc1,1.1,30.4*,-6.7,4.8,0.1
COc1ccccc1-n1cnc2cc(NS(=O)(=O)c3ccc(Br)cc3)ccc21,2.5,-25.3,-8.7,-38.5*,0.0
CC(=O)Nc1sc(N/N=C\c2ccccc2F)nc1-c1cccs1,-0.8,35.6*,-1.7,-0.9,-0.1
Cc1noc(C)c1S(=O)(=O)Nc1ccc(C(=O)Nc2ccc(C(C)C)cc2)cc1,0.3,12.0,-0.9,-6.4,-1.5
COc1ccc(C(=O)NCCc2csc(-c3ccc(Cl)cc3)n2)c(OC)c1,10.6,36.4*,-3.2,10.6,0.5
COc1ccc(NC(=O)C2CCN(S(=O)(=O)c3ccc4[nH]c(=O)ccc4c3)CC2)cc1Cl,0.8,-0.8,-5.1,3.3,0.4
O=[N+]([O-])/C(=C\Nc1ccccc1)S(=O)(=O)c1ccccc1,1.7,-1.8,-5.5,-87.5*,-0.2
Cc1c(C(=O)NCc2cccc(Cl)c2)sc2nc3n(c(=O)c12)CCCC3,31.8*,13.8,-1.2,-16.1,13.5
CCN(Cc1ccccc1)S(=O)(=O)c1ccc(S(=O)(=O)N2CCN(CCC#N)CC2)cc1,-0.8,-9.7,-5.2,-42.5*,0.6
Cn1c(CSCc2ccc(Cl)cc2)nnc1SCC(=O)Nc1nccs1,19.1,-6.3,-8.7,-49.4*,-1.0
O=c1c2cc(NC(=S)N3CCC(N4CCCCC4)CC3)ccc2nc2n1CCCCC2,2.9,-7.6,-5.0,-38.2*,0.8
